target: Leucine-rich repeat serine/threonine-protein kinase 2 (Homo sapiens) (UniProt Q5S007); settings: at 1 µM
Sequence (Q5S007 whole entry): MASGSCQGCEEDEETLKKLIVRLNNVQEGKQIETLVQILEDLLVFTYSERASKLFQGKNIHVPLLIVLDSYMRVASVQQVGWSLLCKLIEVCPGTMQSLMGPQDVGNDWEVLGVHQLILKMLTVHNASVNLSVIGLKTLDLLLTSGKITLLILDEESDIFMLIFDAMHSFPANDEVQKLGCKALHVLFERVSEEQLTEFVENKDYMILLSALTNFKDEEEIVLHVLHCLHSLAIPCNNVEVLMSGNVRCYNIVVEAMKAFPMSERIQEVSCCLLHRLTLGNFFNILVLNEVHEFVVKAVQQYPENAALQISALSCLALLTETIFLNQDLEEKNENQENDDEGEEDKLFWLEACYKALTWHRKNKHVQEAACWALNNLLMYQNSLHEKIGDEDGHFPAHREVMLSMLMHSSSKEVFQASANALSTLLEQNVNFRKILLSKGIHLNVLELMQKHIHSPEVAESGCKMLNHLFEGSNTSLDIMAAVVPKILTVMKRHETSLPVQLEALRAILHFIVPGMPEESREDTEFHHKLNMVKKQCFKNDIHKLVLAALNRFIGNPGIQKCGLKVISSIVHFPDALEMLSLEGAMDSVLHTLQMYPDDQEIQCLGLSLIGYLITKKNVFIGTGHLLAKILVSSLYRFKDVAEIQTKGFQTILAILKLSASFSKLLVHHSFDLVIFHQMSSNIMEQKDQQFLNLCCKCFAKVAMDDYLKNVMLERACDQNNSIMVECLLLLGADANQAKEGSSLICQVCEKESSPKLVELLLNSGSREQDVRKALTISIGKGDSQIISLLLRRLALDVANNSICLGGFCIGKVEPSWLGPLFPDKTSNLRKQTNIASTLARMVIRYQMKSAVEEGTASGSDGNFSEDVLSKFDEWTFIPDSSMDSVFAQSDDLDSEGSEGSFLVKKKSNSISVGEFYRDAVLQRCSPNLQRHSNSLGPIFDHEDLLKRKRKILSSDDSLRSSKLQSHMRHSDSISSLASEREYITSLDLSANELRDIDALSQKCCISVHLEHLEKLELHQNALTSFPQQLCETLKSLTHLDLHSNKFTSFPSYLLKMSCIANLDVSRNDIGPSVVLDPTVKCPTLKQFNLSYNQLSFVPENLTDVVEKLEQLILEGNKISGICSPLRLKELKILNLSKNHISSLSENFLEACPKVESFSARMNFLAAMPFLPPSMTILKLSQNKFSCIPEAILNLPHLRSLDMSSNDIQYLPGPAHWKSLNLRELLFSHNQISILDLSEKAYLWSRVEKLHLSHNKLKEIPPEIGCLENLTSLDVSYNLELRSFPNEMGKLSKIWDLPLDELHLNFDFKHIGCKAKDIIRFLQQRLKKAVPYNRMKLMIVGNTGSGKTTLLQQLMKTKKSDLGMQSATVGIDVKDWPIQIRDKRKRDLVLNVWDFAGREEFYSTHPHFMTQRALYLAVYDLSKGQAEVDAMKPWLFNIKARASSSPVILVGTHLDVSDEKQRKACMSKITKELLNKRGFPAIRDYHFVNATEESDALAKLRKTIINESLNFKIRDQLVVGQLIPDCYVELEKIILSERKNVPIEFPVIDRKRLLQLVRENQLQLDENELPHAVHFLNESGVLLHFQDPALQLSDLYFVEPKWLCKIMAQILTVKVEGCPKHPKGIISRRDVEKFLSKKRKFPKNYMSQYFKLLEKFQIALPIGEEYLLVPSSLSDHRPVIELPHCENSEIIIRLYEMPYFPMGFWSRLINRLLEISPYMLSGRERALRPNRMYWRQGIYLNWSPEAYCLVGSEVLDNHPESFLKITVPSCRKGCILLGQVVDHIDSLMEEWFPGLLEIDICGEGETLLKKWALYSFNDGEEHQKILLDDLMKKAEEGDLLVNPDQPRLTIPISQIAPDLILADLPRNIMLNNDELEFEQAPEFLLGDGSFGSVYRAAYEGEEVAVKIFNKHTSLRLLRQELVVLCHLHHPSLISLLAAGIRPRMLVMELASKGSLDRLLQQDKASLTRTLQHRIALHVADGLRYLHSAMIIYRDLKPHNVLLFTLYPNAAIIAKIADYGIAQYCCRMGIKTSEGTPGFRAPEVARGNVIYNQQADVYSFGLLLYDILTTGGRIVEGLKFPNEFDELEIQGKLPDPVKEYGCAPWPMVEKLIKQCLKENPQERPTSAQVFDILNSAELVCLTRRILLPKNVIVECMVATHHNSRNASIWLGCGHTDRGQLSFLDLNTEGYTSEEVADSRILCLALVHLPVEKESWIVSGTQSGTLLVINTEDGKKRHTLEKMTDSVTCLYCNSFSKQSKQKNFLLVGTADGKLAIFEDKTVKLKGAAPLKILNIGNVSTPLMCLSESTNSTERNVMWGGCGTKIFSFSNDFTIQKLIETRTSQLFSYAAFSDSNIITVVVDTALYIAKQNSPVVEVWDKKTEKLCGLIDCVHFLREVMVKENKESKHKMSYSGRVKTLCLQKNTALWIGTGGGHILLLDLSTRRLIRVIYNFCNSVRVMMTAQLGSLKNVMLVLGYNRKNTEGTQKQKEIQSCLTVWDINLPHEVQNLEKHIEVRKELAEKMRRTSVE

Structure (SMILES) | inhibition [%]
O=C(O[C@H]1CN[C@H](C#Cc2cc3ncnc(Nc4ccc(Cc5ccccc5)cc4)c3s2)C1)N1CCOCC1 | 2.6
CCNC(=O)O[C@H]1CN[C@H](C#Cc2cc3ncnc(Nc4ccc(OCc5cccc(F)c5)c(Cl)c4)c3s2)C1 | 4.18
O=S(=O)(CCNCc1ccc(-c2ccc3ncnc(Nc4ccc(OCc5cccc(F)c5)c(Cl)c4)c3c2)o1)c1ccccc1 | 4.53
Cc1cccc(Nc2ncc(-c3ccccc3)o2)c1 | 7.74
N#Cc1c(NC(=O)c2ccc(F)cc2)sc2c1CCCC2 | 1.04
NS(=O)(=O)c1ccc(N/N=C2\C(=O)Nc3ccc4ncccc4c32)cc1 | 22.2
CC(=O)Nc1cccc(C#Cc2cncnc2Nc2ccc(OCc3cccc(F)c3)c(Cl)c2)c1 | 7.3
COc1cccc(-n2ncc3c(N/N=C/c4ccc(F)cc4)ncnc32)c1 | 6.79
CCCN(CCS(C)(=O)=O)Cc1ccc(-c2ccc3ncnc(Nc4ccc(OCc5cccc(F)c5)c(Cl)c4)c3c2)o1 | 4.95
COc1cccc(-c2c[nH]c3c(N/N=C/c4ccncc4)ncnc23)c1 | 14
CCn1cc(-c2ccnc3[nH]ccc23)c(-c2cccc(NC(=O)Nc3ccc(OCc4ccccc4)cc3)c2)n1 | 3.32
Cc1ccc(O)cc1Nc1ccnc2cc(-c3ccccn3)ccc12 | 11.4
CCn1c(-c2nonc2N)nc2c(C#CC(C)(C)O)ncc(OC3CCNCC3)c21 | 6.79
CCn1c(-c2nonc2N)nc2c(C#CC(C)(C)O)nc(OC[C@H](N)c3ccccc3)cc21 | 29.8
Cc1ccc2c(-c3ccnc(Nc4ccccc4)n3)c(-c3ccc(F)cc3)nn2n1 | 7.93
[O-][S+]1CCN(Cc2ccc(-c3ccc4ncnc(Nc5ccc(OCc6cccc(F)c6)c(Cl)c5)c4c3)o2)CC1 | 3.96
COc1ccc2[nH]c3c4[nH]c5ccc(OC)cc5c4c4c(c3c2c1)C(=O)NC4=O | 24.3

Structure (SMILES) | inhibition [%]
c1cc(-c2cnn3nc(N4CCOCC4)ccc23)nc(NC2CC2)n1 | 16.4
Cc1cccc2c1NC(=O)/C2=N\Nc1ccc(S(N)(=O)=O)cc1 | 7.1
CC(C)COC(=O)c1ccc2c(c1)/C(=C/Nc1ccc(S(N)(=O)=O)cc1)C(=O)N2 | 22.7
N#Cc1c(NC(=O)CN2CCOCC2)sc2c1CCCC2 | 8.63
CC1=C(C(=O)Nc2cc(Cl)c3[nH]ncc3c2)C(c2ccc(C(F)(F)F)cc2)CC(=O)N1 (stereo not drawn) | 4.9
c1ccc(-c2nc3n(c2-c2ccc4c(c2)OCO4)CCC3)nc1 | 3.89
COC(=O)Nc1nc2ccc(Oc3ccc(NC(=O)Nc4cccc(Cl)c4)cc3)cc2[nH]1 | 14.1
Nc1nc(-c2cccc(Cl)c2)c(-c2ccc3ncccc3n2)s1 | 7.21
COc1cc(N2CCN(C(C)C)CC2)ccc1Nc1nc(Nc2ccc(F)cc2C(N)=O)c2cc[nH]c2n1 | 94.8
NS(=O)(=O)c1ccc(Nc2ncc(-c3ccccc3)o2)cc1 | 15
COc1ccc2c(-c3ccnc(Nc4cccc(OC(F)(F)F)c4)n3)cnn2n1 | 14.5
O=C(Nc1n[nH]c2cc(-c3ccc(F)cc3)ccc12)C1CC1 | 5.22
CS(=O)(=O)CCNCc1ccc(-c2ccc3ncnc(Nc4ccc(OCc5ccccc5)c(C(F)(F)F)c4)c3c2)o1 | 4.18
Nc1nc(-c2ccc(F)cc2)c(-c2ccc3ncccc3n2)s1 | 6.21
CC(C)(CO)CNC(=O)c1ccc2c(c1)/C(=N/Nc1ccc(S(N)(=O)=O)cc1)C(=O)N2 | 15
FC(F)(F)c1cccc(-c2nn3ncccc3c2-c2ccnc(Nc3ccc4c(c3)OCCO4)n2)c1 | 5.46
COc1cc2c(cc1Nc1nc(Nc3ccsc3C(N)=O)c3cc[nH]c3n1)N(C(=O)CN(C)C)CCC2(C)C | 98

tested on: Leucine-rich repeat serine/threonine-protein kinase 2 (Homo sapiens), Q5S007 [G2019S]; settings: at 0.1 µM
Sequence (Q5S007 whole entry G2019S): as the sequence (Q5S007 whole entry) above, with G2019S counted along it

Structure (SMILES) | inhibition [%]
O=C(O[C@H]1CN[C@H](C#Cc2cc3ncnc(Nc4ccc(Cc5ccccc5)cc4)c3s2)C1)N1CCOCC1 | 2.35
CCNC(=O)O[C@H]1CN[C@H](C#Cc2cc3ncnc(Nc4ccc(OCc5cccc(F)c5)c(Cl)c4)c3s2)C1 | 2.44
O=S(=O)(CCNCc1ccc(-c2ccc3ncnc(Nc4ccc(OCc5cccc(F)c5)c(Cl)c4)c3c2)o1)c1ccccc1 | 6.27
Cc1cccc(Nc2ncc(-c3ccccc3)o2)c1 | 5.32
N#Cc1c(NC(=O)c2ccc(F)cc2)sc2c1CCCC2 | 1.92
NS(=O)(=O)c1ccc(N/N=C2\C(=O)Nc3ccc4ncccc4c32)cc1 | 40.4
CC(=O)Nc1cccc(C#Cc2cncnc2Nc2ccc(OCc3cccc(F)c3)c(Cl)c2)c1 | 3.19
COc1cccc(-n2ncc3c(N/N=C/c4ccc(F)cc4)ncnc32)c1 | 5.09
CCCN(CCS(C)(=O)=O)Cc1ccc(-c2ccc3ncnc(Nc4ccc(OCc5cccc(F)c5)c(Cl)c4)c3c2)o1 | 4.3
COc1cccc(-c2c[nH]c3c(N/N=C/c4ccncc4)ncnc23)c1 | 5.22
CCn1cc(-c2ccnc3[nH]ccc23)c(-c2cccc(NC(=O)Nc3ccc(OCc4ccccc4)cc3)c2)n1 | 3.73
Cc1ccc(O)cc1Nc1ccnc2cc(-c3ccccn3)ccc12 | 7.5
CCn1c(-c2nonc2N)nc2c(C#CC(C)(C)O)ncc(OC3CCNCC3)c21 | 3.92
CCn1c(-c2nonc2N)nc2c(C#CC(C)(C)O)nc(OC[C@H](N)c3ccccc3)cc21 | 23.8
Cc1ccc2c(-c3ccnc(Nc4ccccc4)n3)c(-c3ccc(F)cc3)nn2n1 | 3.36
[O-][S+]1CCN(Cc2ccc(-c3ccc4ncnc(Nc5ccc(OCc6cccc(F)c6)c(Cl)c5)c4c3)o2)CC1 | 6.35
COc1ccc2[nH]c3c4[nH]c5ccc(OC)cc5c4c4c(c3c2c1)C(=O)NC4=O | 61

Structure (SMILES) | inhibition [%]
c1cc(-c2cnn3nc(N4CCOCC4)ccc23)nc(NC2CC2)n1 | 6.59
Cc1cccc2c1NC(=O)/C2=N\Nc1ccc(S(N)(=O)=O)cc1 | 2.75
CC(C)COC(=O)c1ccc2c(c1)/C(=C/Nc1ccc(S(N)(=O)=O)cc1)C(=O)N2 | 23.3
N#Cc1c(NC(=O)CN2CCOCC2)sc2c1CCCC2 | 3.95
CC1=C(C(=O)Nc2cc(Cl)c3[nH]ncc3c2)C(c2ccc(C(F)(F)F)cc2)CC(=O)N1 (stereo not drawn) | 4.35
c1ccc(-c2nc3n(c2-c2ccc4c(c2)OCO4)CCC3)nc1 | 2.25
COC(=O)Nc1nc2ccc(Oc3ccc(NC(=O)Nc4cccc(Cl)c4)cc3)cc2[nH]1 | 5
Nc1nc(-c2cccc(Cl)c2)c(-c2ccc3ncccc3n2)s1 | 6.96
COc1cc(N2CCN(C(C)C)CC2)ccc1Nc1nc(Nc2ccc(F)cc2C(N)=O)c2cc[nH]c2n1 | 85.4
NS(=O)(=O)c1ccc(Nc2ncc(-c3ccccc3)o2)cc1 | 5.15
COc1ccc2c(-c3ccnc(Nc4cccc(OC(F)(F)F)c4)n3)cnn2n1 | 8.08
O=C(Nc1n[nH]c2cc(-c3ccc(F)cc3)ccc12)C1CC1 | 3.03
CS(=O)(=O)CCNCc1ccc(-c2ccc3ncnc(Nc4ccc(OCc5ccccc5)c(C(F)(F)F)c4)c3c2)o1 | 4.54
Nc1nc(-c2ccc(F)cc2)c(-c2ccc3ncccc3n2)s1 | 4.54
CC(C)(CO)CNC(=O)c1ccc2c(c1)/C(=N/Nc1ccc(S(N)(=O)=O)cc1)C(=O)N2 | 6.85
FC(F)(F)c1cccc(-c2nn3ncccc3c2-c2ccnc(Nc3ccc4c(c3)OCCO4)n2)c1 | 2.53
COc1cc2c(cc1Nc1nc(Nc3ccsc3C(N)=O)c3cc[nH]c3n1)N(C(=O)CN(C)C)CCC2(C)C | 85.4

Source: ChEMBL document CHEMBL1961873, “Compounds: GSK PKIS; Assays: Nanosyn kinase panel” (2012)
